Source: PubChem BioAssay AID504386 (National Center for Advancing Translational Sciences (NCATS), 2011)
Inconclusive results are not listed. Activity calls are given as the source filed them. The call rests on the fitted dose curve; in most records, active means well fitted curve in the direction sought with a large enough effect; inconclusive means small, poorly fitted or top-dose-only effect, or another doubt; inactive means no such curve, though single readings can be large or run the other way.

Biological target: Runt-related transcription factor 1 (Homo sapiens) + Core-binding factor subunit beta (Homo sapiens) (UniProt Q01196+Q13951)
Sequence (Q01196 whole entry, looked up): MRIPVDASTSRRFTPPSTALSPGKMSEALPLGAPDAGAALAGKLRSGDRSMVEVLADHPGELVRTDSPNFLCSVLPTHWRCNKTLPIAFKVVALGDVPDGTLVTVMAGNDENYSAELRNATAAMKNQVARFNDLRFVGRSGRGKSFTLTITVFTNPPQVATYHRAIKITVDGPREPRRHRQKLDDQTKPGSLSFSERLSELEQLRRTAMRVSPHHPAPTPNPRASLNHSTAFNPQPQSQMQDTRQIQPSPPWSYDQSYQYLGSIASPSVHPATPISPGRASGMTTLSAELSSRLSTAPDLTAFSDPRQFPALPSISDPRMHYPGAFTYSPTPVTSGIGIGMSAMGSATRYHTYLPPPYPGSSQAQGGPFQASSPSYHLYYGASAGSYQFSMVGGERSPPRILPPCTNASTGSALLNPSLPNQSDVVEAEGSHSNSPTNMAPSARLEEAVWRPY
Sequence (Q13951 whole entry, looked up): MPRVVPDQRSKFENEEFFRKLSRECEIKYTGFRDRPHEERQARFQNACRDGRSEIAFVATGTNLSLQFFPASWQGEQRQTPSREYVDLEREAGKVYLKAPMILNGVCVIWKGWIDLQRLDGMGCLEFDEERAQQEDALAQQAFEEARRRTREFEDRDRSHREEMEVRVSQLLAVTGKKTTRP
Test: qHTS Assay for Compounds Blocking the Interaction Between CBF-beta and RUNX1 for the Treatment of Acute Myeloid Leukemia: SAR for Probe
Details: AlphaScreen CBFb-His/RUNX1-biotin binding, biochemical
Description: NIH Chemical Genomics Center [NCGC] NIH Molecular Libraries Probe Production centers Network [MLPCN] MLPCN Grant: X01MH083259-01 Assay Submitter (PI): Paul Liu NCGC Assay Overview: Core Binding Factor (CBF) abnormalities are associated with 20-25% of all acute myeloid leukemias (AML), of which 5-10% are further sub classified as acute myelomonocytic leukemia with eosinophilia, also known as M4Eo in the FAB classification scheme. This subtype of leukemia is usually associated with chromosome 16 inversion (p13:q22). Chromosome 16 inversion results in formation of the fusion oncogene CBFB-MYH11, which encodes the fusion protein CBF-beta-SMMHC. […] It has been hypothesized that the interference of CBF-beta and RUNX1 binding could have therapeutic implications for patients with CBF mediated leukemias. […]
NCGC Assay Protocol Summary: Step, Parameter, Description (1) Reagent, 3 uL CBFb-His/RUNX1-biotin mix incubated together for 20 minutes at room temperature (30 nM each) (2) Compound or control, 23 nL compound stock solution (3) Incubation, 15 minutes at Room temperature (4) Reagent, 1 uL 50 ng each of beads (Nickel beads and streptavidin beads) (5) Incubation, 90 minutes at Room temperature (6) Detection, […], Envision reader in AlphaScreenTM mode Keywords: MLSMR, MLPCN, NIH Roadmap, qHTS, NCGC, Core binding factor, CBF, CBF-beta, Acute myeloid leukemia

| SMILES | Potency |
| --- | --- |
| CCN(CC)CCN1C(=O)CN=C(c2ccccn2)c2cc(Cl)ccc21 | 21.7 µM (active) |
| CN1C(=O)CN=C(c2ccc[nH]2)c2cc(Cl)ccc21 (tested in a mixture with another compound) | 109 µM (active) |
